From PubChem BioAssay (NCATS)
Inconclusive results are not listed. A call without a number means that no potency is given here. Active and inactive are the calls of the source. The call rests on the fitted dose curve; in most records, active means well fitted inhibition curve with a large enough effect; inconclusive means small, poorly fitted or top-dose-only effect; inactive means flat fitted curve, though single readings scatter.

Each compound was assayed against Phospholipid hydroperoxide glutathione peroxidase GPX4 (Homo sapiens) (UniProt P36969) (assay: Primary qHTS Assay for Inhibitors of Recombinant Selenoprotein Glutathione Peroxidase 4 (GPX4) (AID 1845192; further: nearly all actives have a fitted effect of over 65% in size)). Conditions: recombinant GPX4, GR-coupled NADPH fluorescence, 15 min; series mostly up to 50 µM.
Summary of the method: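 NADPH consumption, followed by fluorescence at 340/450 nm between 0 and 15 min, reports GPX4 activity via coupled glutathione reductase (100 nM). Enzyme 200 nM was pre-exposed to compound 30 min; 0.5 mM cumene hydroperoxide and 1 mM GSH served as substrates.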

Sequence of Phospholipid hydroperoxide glutathione peroxidase GPX4 (Homo sapiens) (P36969 whole entry, looked up): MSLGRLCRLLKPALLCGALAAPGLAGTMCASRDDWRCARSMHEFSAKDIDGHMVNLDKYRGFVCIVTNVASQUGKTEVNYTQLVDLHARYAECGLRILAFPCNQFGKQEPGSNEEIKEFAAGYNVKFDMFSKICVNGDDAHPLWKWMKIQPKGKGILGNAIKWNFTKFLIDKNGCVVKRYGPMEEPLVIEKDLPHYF

| SMILES | Potency |
| --- | --- |
| CC(=O)Nc1ccn(C2COC(COC(=O)c3ccccc3)O2)c(=O)n1 (configuration not stated) | inactive |
| COc1cc(C(=O)OC(COCCC(C)C)CN2CCOCC2)cc(OC)c1OC (configuration not stated) | inactive |
| C[C@@H]1C[C@H]2[C@@H]3CCC4=CC(=O)C=C[C@]4(C)[C@@]3(F)[C@@H](O)C[C@]2(C)[C@@]1(O)C(=O)COC(=O)c1ccncc1 | inactive |
| Cc1c(F)cc2c(=O)c(C(=O)O)cn3c2c1CCC3C (configuration not stated) | inactive |
| Cc1oc(=O)oc1COC(=O)[C@@H]1N2C(=O)[C@@H](NC(=O)[C@H](N)c3ccccc3)[C@H]2SC1(C)C | inactive |
| COC(=O)C1=C(C)NC(C)=C(C(=O)OCCc2ccc(N3CCN(C(c4ccccc4)c4ccccc4)CC3)cc2)C1c1cccc([N+](=O)[O-])c1 (configuration not stated) | inactive |
| CN(C)CCCOC1(Cc2ccccc2)CCCCCC1 | inactive |
| CC(=O)Nc1ccc(S(=O)(=O)Nc2cc(C)on2)cc1 | inactive |
| NC(=O)C1(N2CCCCC2)CCN(CCCN2c3ccccc3CCc3ccc(Cl)cc32)CC1 | inactive |
| O=C(CCOCCOCCOCCOCCC(=O)Nc1c(I)cc(I)c(C(=O)O)c1I)Nc1c(I)cc(I)c(C(=O)O)c1I | inactive |
| CN1CC(=O)N2[C@H](c3ccc4c(c3)OCO4)c3[nH]c4ccccc4c3C[C@@H]2C1=O | inactive |
| Cn1cc(S(C)=O)c(=O)c2ccc(F)cc21 (configuration not stated) | inactive |
| CC(=O)N(c1onc(C)c1C)S(=O)(=O)c1ccc(N)cc1 | inactive |
| CCOC(=O)NNc1nncc2ccccc12 | inactive |
| Cc1ccccc1C(=O)N1CC/C(=N\OS(=O)(=O)O)c2ccc(Cl)cc21 | inactive |
| O=C(NN1CCCC1)NS(=O)(=O)c1ccc(Cl)cc1 | inactive |
| O=C(O)c1ccccc1S | inactive |
| CCN1CCN(c2cc(-c3ccc(F)cc3)c3c(n2)CCCCCC3)CC1 | inactive |
| Oc1ccccc1 | inactive |

| SMILES | Potency |
| --- | --- |
| O=C1NCCN1CCN1CCC(c2cn(-c3ccc(F)cc3)c3ccc(Cl)cc23)CC1 | inactive |
| CCCCC(O)/C=C(C)/C=C/C=C/C(=O)N1CCCC1=O (configuration not stated) | inactive |
| Cc1nc(C2CCCCC2)c(-c2ccc(S(N)(=O)=O)c(F)c2)o1 | inactive |
| CCN(CC)CCOc1ccc(/C(=C(\Cl)c2ccccc2)c2ccccc2)cc1 | inactive |
| O=S(=O)(O)c1ccc2nc(-c3ccccc3)[nH]c2c1 | inactive |
| CN(CC1(C)CCCO1)S(=O)(=O)c1ccc(Cl)c(S(N)(=O)=O)c1 (configuration not stated) | inactive |
| COC(=O)/C=C\C(=O)OC | inactive |
| [O-][n+]1cccc(/C(Cl)=N/OC[C@@H](O)CN2CCCCC2)c1 | inactive |
| CCCCCC1Nc2cc(C(F)(F)F)c(S(N)(=O)=O)cc2S(=O)(=O)N1 (configuration not stated) | inactive |
| COc1ccc(-n2nc(CCC(=O)N(C)O)cc2-c2ccc(Cl)cc2)cc1 | inactive |
| Cc1cc(O)c2c(O)c3c(O)cccc3cc2c1 | inactive |
| CC(C)=CCC/C(C)=C/CC/C(C)=C/CCC(=O)OC/C=C(\C)CCC=C(C)C | inactive |
| O=C(CCCCC(=O)Nc1c(I)cc(I)c(C(=O)O)c1I)Nc1c(I)cc(I)c(C(=O)O)c1I | inactive |
| CCC(C(=O)NC(=O)NC(C)=O)c1ccccc1 (configuration not stated) | inactive |
| C[C@H]1C[C@H]2[C@@H]3CCC4=CC(=O)C=C[C@]4(C)[C@H]3C(=O)C[C@]2(C)[C@@]1(O)C(=O)CO | inactive |
| CCOc1c(N2CCOCC2)cnn(C)c1=O | inactive |
| Cc1ccc(C(=O)C(=O)O)cc1C | inactive |
| O=C(CO)[C@@H](O)[C@H](O)[C@@H](O)CO | inactive |
